# Experimental data taken from PubChem BioAssay (NCI).
# About 79,000 compounds went through this panel and 15% of them were active in at least one assay; those are over-represented in the sample as a whole. Values without a mark were called inactive. Active and inactive are the calls of the source. Rule as the data show it: active = growth inhibition above about 70%; inactive = the rest.
# What was measured:
# [1] = NCI Yeast Anticancer Drug Screen. Data for the mlh1 strain (AID 171);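 also: 0% = growth of vehicle-treated control cultures of the same strain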; details: S. cerevisiae mlh1 strain growth inhibition, active compounds read high
# Outline: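 Vehicle-normalised growth inhibition of a repair- or checkpoint-altered yeast strain following compound treatment.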
# [2] = NCI Yeast Anticancer Drug Screen. Data for the sgs1 strain (AID 173);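 also: 0% = growth of vehicle-only control cultures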; details: S. cerevisiae sgs1 mutant, active compounds read high
# Outline: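 Screen format: yeast with repair or checkpoint alterations, compound exposure, growth read relative to vehicle.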
# [3] = NCI Yeast Anticancer Drug Screen. Data for the mlh1 rad18 strain (AID 175); details: S. cerevisiae mlh1 rad18 strain growth inhibition, active compounds read high
# Outline: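 Vehicle-treated cultures served as the reference for growth inhibition in a yeast strain carrying DNA damage repair alterations exposed to each compound.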
# [4] = NCI Yeast Anticancer Drug Screen. Data for the rad18 strain (AID 177); details: S. cerevisiae rad18 mutant growth inhibition, active compounds read high
# Outline: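 Test articles were incubated with altered yeast defective in DNA damage repair. Results are given as inhibition of growth versus vehicle.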
# [5] = NCI Yeast Anticancer Drug Screen. Data for the wt1 strain (AID 149);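 also: 0% = growth of vehicle-treated wt1 cultures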; details: S. cerevisiae wt1 strain (SPY 50644) growth inhibition, active compounds read high
# Outline: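 Compounds are added to wt1 yeast cultures. Growth is then measured. Inhibition is expressed relative to vehicle-treated controls.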
# [6] = NCI Yeast Anticancer Drug Screen. Data for the rad50EPP+ strain (AID 151);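 also: 0% = growth of vehicle-treated control cultures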; details: S. cerevisiae rad50 mutant strain, active compounds read high
# Outline: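 In this screen, rad50EPP+ yeast were exposed to compounds. Growth inhibition was scored against vehicle-treated controls.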
# [7] = NCI Yeast Anticancer Drug Screen. Data for the mgt1 strain (AID 153); details: S. cerevisiae mgt1 mutant growth inhibition, active compounds read high
# Outline: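 mgt1 strain exposed; growth vs vehicle control recorded as inhibition.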
# [8] = NCI Yeast Anticancer Drug Screen. Data for the rad50 strain (AID 155);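 also: 0% = growth of vehicle-only cultures of the same strain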; details: S. cerevisiae rad50 strain growth inhibition, active compounds read high
# Outline: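 Inhibition values express reduced yeast growth in compound-treated cultures relative to vehicle-treated controls.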
# [9] = NCI Yeast Anticancer Drug Screen. Data for the mec2-1 strain (AID 157); details: S. cerevisiae mec2-1 strain, active compounds read high
# Outline: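 Vehicle-treated cultures served as reference for growth inhibition of compound-exposed mec2-1 yeast.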
# [10] = NCI Yeast Anticancer Drug Screen. Data for the rad14 strain (AID 159);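 also: 0% = growth of vehicle-treated control cultures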; details: S. cerevisiae rad14 strain growth inhibition, active compounds read high
# Outline: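 A mutant yeast strain defective in DNA damage repair is treated with compound; inhibition of its growth is scored against untreated, vehicle-exposed cultures.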
# [11] = NCI Yeast Anticancer Drug Screen. Data for the sgs1 mgt1 strain (AID 161);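 also: 0% = growth of cultures given vehicle only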; details: S. cerevisiae sgs1 mgt1 strain, active compounds read high
# Outline: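 Mutant yeast exposed to compound; growth scored against vehicle-only wells.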
# [12] = NCI Yeast Anticancer Drug Screen. Data for the CLN2oe strain (AID 163);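 also: 0% = growth of vehicle-only control cultures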; details: S. cerevisiae CLN2oe strain, active compounds read high
# Outline: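 Inhibition relative to vehicle-treated yeast is reported. Cells: strain with genetic alteration in cell-cycle control, grown with compound.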
# [13] = NCI Yeast Anticancer Drug Screen. Data for the cln2 rad14 strain (AID 165);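 also: 0% = growth equal to vehicle treated cultures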; details: S. cerevisiae cln2 rad14 strain, active compounds read high
# Outline: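 Each compound was tested on cln2 rad14 yeast. Inhibition of growth was calculated against vehicle-exposed controls.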
# [14] = NCI Yeast Anticancer Drug Screen. Data for the bub3 strain (AID 167); details: S. cerevisiae bub3 mutant strain, active compounds read high
# Outline: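 Steps: expose the mutant yeast strain to compound; grow alongside vehicle-treated cultures; measure growth; express inhibition against the vehicle cultures.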
# [15] = NCI Yeast Anticancer Drug Screen. Data for the wt2 strain (AID 169);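 also: 0% = growth of vehicle-treated yeast cultures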; details: S. cerevisiae wt2 strain growth inhibition, active compounds read high
# Outline: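 Inhibition of yeast growth was determined after compound treatment, normalised to controls receiving only vehicle.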
# [16] = at 5.0 µM (retest, dose inferred, filed as 0.5)
# [17] = at 50.0 µM (retest, dose inferred, filed as 5.0)
compound,measurement,setting,value
O=C(Cc1ccccc1F)NC1=C(Cl)C(=O)c2ccccc2C1=O,growth inhibition,[1]; at 1.2 µM,-2%
same,growth inhibition,[1]; at 3.7 µM,11%
same,growth inhibition,[1]; at 11.0 µM,8%
same,growth inhibition,[1]; at 33.0 µM,3%
same,growth inhibition,[1]; at 100.0 µM,14%
same,growth inhibition,[2]; at 1.2 µM,39%
same,growth inhibition,[2]; at 3.7 µM,35%
same,growth inhibition,[2]; at 11.0 µM,41%
same,growth inhibition,[2]; at 33.0 µM,59%
same,growth inhibition,[2]; at 100.0 µM,58%
same,growth inhibition,[3]; [16],20%
same,growth inhibition,[3]; [17],28%
same,growth inhibition,[3]; at 50.0 µM,-1.75%
same,growth inhibition,[4]; at 1.2 µM,29%
same,growth inhibition,[4]; at 3.7 µM,6%
same,growth inhibition,[4]; at 11.0 µM,25%
same,growth inhibition,[4]; at 33.0 µM,34%
same,growth inhibition,[4]; at 100.0 µM,40%
Cc1ccc(N(C=O)c2c([N+](=O)[O-])cc([N+](=O)[O-])c3c2=[N+]([O-])CN=3)cc1,growth inhibition,[5]; at 1.2 µM,3%
same,growth inhibition,[5]; at 3.7 µM,23%
same,growth inhibition,[5]; at 11.0 µM,20%
same,growth inhibition,[5]; at 33.0 µM,89% (active)
same,growth inhibition,[5]; at 100.0 µM,98% (active)
same,growth inhibition,[6]; at 1.2 µM,35%
same,growth inhibition,[6]; at 3.7 µM,51%
same,growth inhibition,[6]; at 11.0 µM,84% (active)
same,growth inhibition,[6]; at 33.0 µM,95% (active)
same,growth inhibition,[6]; at 100.0 µM,97% (active)
same,growth inhibition,[7]; at 1.2 µM,10%
same,growth inhibition,[7]; at 3.7 µM,-1%
same,growth inhibition,[7]; at 11.0 µM,52%
same,growth inhibition,[7]; at 33.0 µM,96% (active)
same,growth inhibition,[7]; at 100.0 µM,98% (active)
same,growth inhibition,[8]; at 1.2 µM,9%
same,growth inhibition,[8]; at 3.7 µM,18%
same,growth inhibition,[8]; [16],13%
same,growth inhibition,[8]; at 11.0 µM,25%
same,growth inhibition,[8]; at 33.0 µM,92% (active)
same,growth inhibition,[8]; [17],83% (active)
same,growth inhibition,[8]; at 50.0 µM,71.5% (active)
same,growth inhibition,[8]; at 100.0 µM,98% (active)
same,growth inhibition,[9]; at 1.2 µM,8%
same,growth inhibition,[9]; at 3.7 µM,19%
same,growth inhibition,[9]; [16],6%
same,growth inhibition,[9]; at 11.0 µM,32%
same,growth inhibition,[9]; at 33.0 µM,95% (active)
same,growth inhibition,[9]; [17],91% (active)
same,growth inhibition,[9]; at 50.0 µM,27.6%
same,growth inhibition,[9]; at 100.0 µM,98% (active)
same,growth inhibition,[10]; at 1.2 µM,-15%
same,growth inhibition,[10]; at 3.7 µM,1%
same,growth inhibition,[10]; at 11.0 µM,30%
same,growth inhibition,[10]; at 33.0 µM,94% (active)
same,growth inhibition,[10]; at 100.0 µM,97% (active)
same,growth inhibition,[11]; [16],12%
same,growth inhibition,[11]; [17],84% (active)
same,growth inhibition,[11]; at 50.0 µM,58.8%
same,growth inhibition,[12]; at 1.2 µM,-3%
same,growth inhibition,[12]; at 3.7 µM,8%
same,growth inhibition,[12]; at 11.0 µM,34%
same,growth inhibition,[12]; at 33.0 µM,95% (active)
same,growth inhibition,[12]; at 100.0 µM,98% (active)
same,growth inhibition,[13]; [16],28%
same,growth inhibition,[13]; [17],81% (active)
same,growth inhibition,[13]; at 50.0 µM,31.6%
same,growth inhibition,[14]; at 1.2 µM,-1%
same,growth inhibition,[14]; at 3.7 µM,5%
same,growth inhibition,[14]; [16],38%
same,growth inhibition,[14]; at 11.0 µM,19%
same,growth inhibition,[14]; at 33.0 µM,72% (active)
same,growth inhibition,[14]; [17],98% (active)
same,growth inhibition,[14]; at 50.0 µM,11%
same,growth inhibition,[14]; at 100.0 µM,97% (active)
same,growth inhibition,[15]; at 1.2 µM,9%
same,growth inhibition,[15]; at 3.7 µM,17%
same,growth inhibition,[15]; at 11.0 µM,46%
same,growth inhibition,[15]; at 33.0 µM,90% (active)
same,growth inhibition,[15]; at 100.0 µM,98% (active)
same,growth inhibition,[1]; at 1.2 µM,-1%
same,growth inhibition,[1]; at 3.7 µM,6%
same,growth inhibition,[1]; at 11.0 µM,48%
same,growth inhibition,[1]; at 33.0 µM,94% (active)
same,growth inhibition,[1]; at 100.0 µM,98% (active)
same,growth inhibition,[2]; at 1.2 µM,16%
same,growth inhibition,[2]; at 3.7 µM,21%
same,growth inhibition,[2]; at 11.0 µM,51%
same,growth inhibition,[2]; at 33.0 µM,89% (active)
same,growth inhibition,[2]; at 100.0 µM,98% (active)
same,growth inhibition,[3]; [16],12%
same,growth inhibition,[3]; [17],98% (active)
same,growth inhibition,[3]; at 50.0 µM,41.3%
same,growth inhibition,[4]; at 1.2 µM,0%
same,growth inhibition,[4]; at 3.7 µM,14%
same,growth inhibition,[4]; at 11.0 µM,47%
same,growth inhibition,[4]; at 33.0 µM,91% (active)
same,growth inhibition,[4]; at 100.0 µM,98% (active)
O=C(Nc1ccn(C2CC(O)C(COC(c3ccccc3)(c3ccccc3)c3ccccc3)O2)c(=O)n1)c1ccccc1 (centres undefined),growth inhibition,[5]; at 1.2 µM,-40%
same,growth inhibition,[5]; at 3.7 µM,-22%
same,growth inhibition,[5]; at 11.0 µM,94% (active)
same,growth inhibition,[5]; at 33.0 µM,94% (active)
same,growth inhibition,[5]; at 100.0 µM,89% (active)
same,growth inhibition,[6]; at 1.2 µM,-26%
same,growth inhibition,[6]; at 3.7 µM,-10%
same,growth inhibition,[6]; at 11.0 µM,-9%
same,growth inhibition,[6]; at 33.0 µM,10%
same,growth inhibition,[6]; at 100.0 µM,-15%
same,growth inhibition,[7]; at 1.2 µM,-22%
same,growth inhibition,[7]; at 3.7 µM,14%
same,growth inhibition,[7]; at 11.0 µM,81% (active)
same,growth inhibition,[7]; at 33.0 µM,82% (active)
same,growth inhibition,[7]; at 100.0 µM,79% (active)
same,growth inhibition,[8]; at 1.2 µM,-44%
same,growth inhibition,[8]; at 3.7 µM,20%
same,growth inhibition,[8]; [16],85% (active)
same,growth inhibition,[8]; at 11.0 µM,89% (active)
same,growth inhibition,[8]; at 33.0 µM,87% (active)
same,growth inhibition,[8]; [17],94% (active)
same,growth inhibition,[8]; at 50.0 µM,43.2%
same,growth inhibition,[8]; at 100.0 µM,83% (active)
same,growth inhibition,[9]; at 1.2 µM,-43%
same,growth inhibition,[9]; at 3.7 µM,-1%
same,growth inhibition,[9]; [16],64%
same,growth inhibition,[9]; at 11.0 µM,91% (active)
same,growth inhibition,[9]; at 33.0 µM,91% (active)
same,growth inhibition,[9]; [17],83% (active)
same,growth inhibition,[9]; at 50.0 µM,97.6% (active)
same,growth inhibition,[9]; at 100.0 µM,88% (active)
same,growth inhibition,[10]; at 1.2 µM,-32%
same,growth inhibition,[10]; at 3.7 µM,9%
same,growth inhibition,[10]; at 11.0 µM,78% (active)
same,growth inhibition,[10]; at 33.0 µM,81% (active)
same,growth inhibition,[10]; at 100.0 µM,78% (active)
same,growth inhibition,[11]; [16],50%
same,growth inhibition,[11]; [17],94% (active)
same,growth inhibition,[11]; at 50.0 µM,37.6%
same,growth inhibition,[12]; at 1.2 µM,-15%
same,growth inhibition,[12]; at 3.7 µM,36%
same,growth inhibition,[12]; at 11.0 µM,96% (active)
same,growth inhibition,[12]; at 33.0 µM,94% (active)
same,growth inhibition,[12]; at 100.0 µM,92% (active)
same,growth inhibition,[13]; [16],83% (active)
same,growth inhibition,[13]; [17],96% (active)
same,growth inhibition,[13]; at 50.0 µM,92.8% (active)
same,growth inhibition,[14]; at 1.2 µM,-34%
same,growth inhibition,[14]; at 3.7 µM,-11%
same,growth inhibition,[14]; [16],89% (active)
same,growth inhibition,[14]; at 11.0 µM,81% (active)
same,growth inhibition,[14]; at 33.0 µM,84% (active)
same,growth inhibition,[14]; [17],95% (active)
same,growth inhibition,[14]; at 50.0 µM,81.5% (active)
same,growth inhibition,[14]; at 100.0 µM,82% (active)
same,growth inhibition,[15]; at 1.2 µM,-15%
same,growth inhibition,[15]; at 3.7 µM,1%
same,growth inhibition,[15]; at 11.0 µM,81% (active)
same,growth inhibition,[15]; at 33.0 µM,84% (active)
same,growth inhibition,[15]; at 100.0 µM,79% (active)
same,growth inhibition,[1]; at 1.2 µM,-43%
same,growth inhibition,[1]; at 3.7 µM,-19%
same,growth inhibition,[1]; at 11.0 µM,74% (active)
same,growth inhibition,[1]; at 33.0 µM,79% (active)
same,growth inhibition,[1]; at 100.0 µM,74% (active)
same,growth inhibition,[2]; at 1.2 µM,6%
same,growth inhibition,[2]; at 3.7 µM,3%
same,growth inhibition,[2]; at 11.0 µM,84% (active)
same,growth inhibition,[2]; at 33.0 µM,85% (active)
same,growth inhibition,[2]; at 100.0 µM,79% (active)
same,growth inhibition,[3]; [16],87% (active)
same,growth inhibition,[3]; [17],95% (active)
same,growth inhibition,[3]; at 50.0 µM,94.8% (active)
same,growth inhibition,[4]; at 1.2 µM,-35%
same,growth inhibition,[4]; at 3.7 µM,21%
same,growth inhibition,[4]; at 11.0 µM,86% (active)
same,growth inhibition,[4]; at 33.0 µM,85% (active)
same,growth inhibition,[4]; at 100.0 µM,83% (active)
